Statin myotox sup – protects C2C12 myotubes from simvastatin toxicity; ATP luminescence, 48 h; scaled: DMSO 0, geranylgeraniol control 100; rescue of ATP level, % at 7.49 µM; hit rate 0.78% among 330,000;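 active means mean ATP rescue above about 67%, or every replicate alone reaching that limit, limit read from the data, passing the limit was not always enough; inconclusive means no clear call, values can overlap the other calls; inactive means mean under the limit and some replicate under it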;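 further: myotubes were challenged with 10 µM simvastatin during compound exposure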
LMP1 NFkB inh – Epstein-Barr LMP1 NF-kappaB reporter inhibition; LMP1-induced NF-kappaB luciferase reporter cells, luminescence; inhibition, % at 12.5 µM; hit rate 0.69% among 350,000; AID 504558; in the data active means inhibition above about 41%; inconclusive means no clear call, values can overlap the other calls;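 further: 0% = neutral control wells and 100% = reference inhibitor control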
MITF TRPM1 HTS – MITF TRPM1 promoter activation in melanoma cells. hit rate 0.75% among 300,000. activation, % at 12.5 µM. SK-MEL-5 TRPM1-promoter luciferase, 24 h; % of positive control, neutral wells = 0. AID 588334;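 active means mean activation of at least 80% with every replicate also reaching 80%; inconclusive means mean reaches 80% but some replicate falls short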;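 further: 0% = neutral control wells and 100% = parthenolide positive control wells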
TRPM1 prom inh – MITF TRPM1 promoter inhibition in SK-MEL-5 cells; SK-MEL-5 TRPM1 promoter luciferase, 24 h; hit rate 0.83% among 330,000; inhibition, % at 12.5 µM;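 active means mean inhibition across replicates of 60% or more, whatever share of single replicates reaches that level; inconclusive means some that reach 60%, reason not given; inactive means mean inhibition across replicates below 60%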
esBAF inh – inhibitors of esBAF chromatin remodeling in mouse ES cells; AID 602393; reporter increase, % at 12.5 µM; Bmi1-luciferase knock-in reporter, 24 h; 100% = twice the neutral-well signal; hit rate 2% among 350,000; in the data active means activation above about 40%; inconclusive means no clear call, values can overlap the other calls;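 further: 0% = median of the plate's neutral control wells and 100% = double that signal; a rise in the Bmi1 reporter signal indicates esBAF inhibition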
Wnt bcat act – Wnt/beta-catenin pathway activation; activation, % at 9.35 µM; Wnt/beta-catenin reporter cell assay, activator, plate reader; AID 743398; hit rate 1.2% among 300,000; in the data active means activation above about 30%, passing the limit was not always enough; inconclusive means no clear call, values can overlap the other calls;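 further: 0% = neutral control wells and 100% = positive control wells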
* marks the source's active call; other numbers are inactive results; ? = inconclusive; . = no result given. An excerpt weighted towards active compounds, which were near 4% of everything screened.

SMILES | Statin myotox sup | LMP1 NFkB inh | MITF TRPM1 HTS | TRPM1 prom inh | esBAF inh | Wnt bcat act
Cc1nn2c(-c3ccc(Cl)cc3)ccnc2c1-c1ccccc1 | -40.1 | -22.5 | . | -80.3 | 57.0* | 9.7
Cc1nc(NC(C)C)c2cnn(CCc3ccccc3)c2n1 | -13.2 | -9.8 | 97.7* | -88.5 | 38.8 | .
O=Cc1cc(OCc2ccccc2)ccc1[B-](F)(F)F | -23.3 | 55.0* | -15.8 | 14.6 | -8.9 | 1.9
COC(=O)c1cc(C(=O)NC(C)(C)CC(C)(C)C)cc([N+](=O)[O-])c1 | . | -0.6 | 13.5 | -6.2 | . | -0.8
Cc1ccc(C(=O)/C=C/Nc2ccc([N+](=O)[O-])cc2Br)cc1 | . | -61.2 | 86.9* | -85.5 | ? | 10.6
CC(=O)Nc1ccc(/C=C2\Sc3ccccc3C2=O)cc1 | . | 4.8 | . | 1.2 | . | 8.1
Cn1c(=O)[nH]c(=O)c2c1nc(CN1CCOCC1)n2CCCc1ccccc1 | -9.4 | 84.6* | 3.0 | -9.5 | 1.5 | -2.8
C[C@@H]1CCCCO[C@H](CN(C)Cc2ccc(C(F)(F)F)cc2)[C@@H](C)CN([C@H](C)CO)C(=O)c2cc(NC(=O)Cc3ccccc3)ccc2O1 | -5.5 | . | . | . | -3.0 | .
CN(CC(=O)Nc1ccccc1Cl)C(=O)COC(=O)c1ccc(Cl)nc1 | -6.8 | -8.4 | 4.7 | -2.8 | . | -0.5
Cc1ccc(S(=O)(=O)N[C@H]2CC[C@H](CCNC(=O)c3ccccc3F)O[C@@H]2CO)cc1 | -8.2 | . | . | . | 7.6 | .
CCCN1C(=O)C(=O)N(CC(=O)c2cc(C)n(C3CC3)c2C)C1=O | -12.4 | -16.9 | 88.9* | -87.2 | 29.2 | 25.9
Cc1cc(Cl)c2oc(C(=O)N3CCN(C(=O)c4ccco4)CC3)c(C)c2c1 | -16.4 | -9.6 | 57.8 | -70.1 | 52.1* | 16.3
COc1ccc2nc(-c3ccccc3)nc(SC)c2c1 | -13.6 | -19.9 | 27.2 | -28.8 | 47.3* | 12.4
O=C(O)c1ccccc1-c1ccccc1C(=O)Nc1ccc(-c2nc3cc(Cl)ccc3o2)cc1 | . | -21.6 | -0.3 | 4.2 | . | 34.9*
Cc1cc(/C=C2/NC(=O)NC2=O)c(C)n1C | . | -4.7 | -9.4 | 14.3 | . | -2.5
COC(=O)N/N=C/c1ccc([N+](=O)[O-])s1 | -4.5 | -9.5 | -22.6 | 22.7 | -3.3 | 0.5
CC1CCCN(C(=O)c2ccc(-c3ccccc3Cl)o2)C1 (stereo not given) | -40.8 | -57.3 | 140.0* | -139.6 | 76.7* | 34.0*
Brc1ccc(-c2cn3c(n2)SCC3)cc1 | -5.9 | -24.5 | 66.4 | -68.6 | 57.6* | 41.6*
COC(=O)C[C@@H]1CC[C@@H](NC(=O)c2ccccc2F)[C@@H](CO)O1 | . | . | . | . | . | -2.6
C[C@H]1CN([C@@H](C)CO)C(=O)Cc2cc(NC(=O)C3CCCCC3)ccc2O[C@@H]1CN(C)CC1CCCCC1 | 12.3 | . | . | . | 2.6 | .
O=C(c1ccccc1)C1OC1C(=O)c1ccccc1 (stereo not given) | 0.9 | 28.7 | -34.8 | 36.0 | 53.1* | 12.9
Cc1cc(C)nc(N(C#N)Cc2ccccc2C)n1 | . | -11.9 | -1.4 | 1.8 | . | -3.8
Cc1ccc(S(=O)(=O)N2CCCOC2CNC(=O)C(=O)NCc2cccnc2)cc1 (stereo not given) | . | -8.4 | 1.3 | -1.4 | . | .
O=C(C[C@H]1CC[C@@H](NC(=O)C2CC2)[C@H](CO)O1)NCC1CC1 | -5.0 | . | . | . | 5.0 | .
COc1ccc(-c2nn(-c3ccccc3)cc2C(=O)N(C)CC(=O)Nc2ccc(N3CCOCC3)cc2)cc1 | 0.6 | -3.3 | 6.1 | -6.4 | -1.8 | -0.3
SMILES | Statin myotox sup | LMP1 NFkB inh | MITF TRPM1 HTS | TRPM1 prom inh | esBAF inh | Wnt bcat act
Cc1ccc(Nc2nc(N)c([N+](=O)[O-])c(NCCO)n2)cc1C | . | -10.4 | . | -12.4 | . | 9.0
COC(=O)c1ccc(N2C(=O)CC(N(C)Cc3ccccc3)C2=O)cc1 (stereo not given) | 86.9* | -0.2 | 0.4 | 1.7 | 2.1 | .
CC(C)C(=O)NC(c1ccco1)c1ccc2cccnc2c1O (stereo not given) | 7.9 | 21.1 | -74.0 | 75.6* | -21.3 | .
CCOC(=O)CSC1=NC(=O)/C(=C\c2ccc(OC(C)=O)cc2)S1 | 12.5 | -27.8 | -78.3 | 78.7* | -1.6 | .
Cc1noc(C)c1S(=O)(=O)Nc1ccc2c(c1)C(=O)N([C@@H](C)CO)C[C@H](C)[C@H](CN(C)Cc1ccc3c(c1)OCO3)O2 | 75.8* | . | . | . | 3.0 | .
O=C(Nc1ccc(Cl)c(Cl)c1)Nc1nccs1 | -53.4 | 66.3* | 8.9 | -5.2 | 22.1 | 16.8

From PubChem BioAssay
